Measured values reported in PubChem BioAssay (Tox21).
“And” between values parts separate entries of the source, which are not always exact repeats. Equal values may be shown once. Inconclusive results are not listed. Entries that show only a call come without a potency. The source holds several records for some structures; these can differ, active in one and inactive in another. The source made the active and inactive calls. Unless noted, calls follow the shape of the dose curve; as a rule, active = well fitted curve in the direction sought with a large enough effect in the repeat runs; inconclusive = weak or mixed curves; inactive = no such curve, though single readings can be large; an effect the other way counts as inactive or inconclusive.

How the values were obtained:
[1] = qHTS assay for small molecule agonists of the p53 signaling pathway (AID 651631; calls by dose curve; also: nearly all actives have a fitted effect of over 15% in size; also: potency is read from the fitted curve at half-maximal effect)
Summary of the method: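 HCT-116 cells carrying a beta-lactamase reporter under p53 response elements were dosed with compound for 16 h at 37 °C. LiveBLAzer B/G FRET substrate was then added for 2 h at room temperature, and fluorescence intensity was read to detect pathway agonism.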

[2] = qHTS assay for small molecules that induce genotoxicity in human embryonic kidney cells expressing luciferase-tagged ATAD5 (AID 651632); also: nearly all actives have a fitted effect of over 15% in size
Summary of the method: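 Reporter cells (HEK293T) express luciferase-tagged ATAD5, a protein that accumulates after DNA damage. Treat 16 hr at 37C/5% CO2, add Amplite, wait 30 min at RT, and read luminescence.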

[3] = qHTS assay for small molecule agonists of the p53 signaling pathway - cell viability (AID 651633; calls by dose curve; also: nearly all actives have a fitted effect of over 30% in size; also: potency is read from the fitted curve at half-maximal effect)
Summary of the method: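 p53RE-bla cells were treated with compound for 16 hours at 37 C. Cytotoxicity was then measured as CellTiter-Glo luminescence after 30 min at room temperature.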

[4] = qHTS assay for small molecules that induce genotoxicity in human embryonic kidney cells expressing luciferase-tagged ATAD5 - cell viability (AID 651634; calls by dose curve; also: nearly all actives have a fitted effect of over 25% in size; also: potency is read from the fitted curve at half-maximal effect)
Summary of the method: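 Seeding of 2,000 HEK293T ATAD5-luciferase cells per well preceded pin-tool compound transfer. Plates sat 15.5 hr at 37C under 5% CO2, then fluorescence was read after 30 min with CellTiter-Fluor.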

[5] = qHTS assay for small molecule disruptors of the mitochondrial membrane potential - cell viability (AID 720634; calls by dose curve; also: nearly all actives have a fitted effect of over 20% in size; also: potency is read from the fitted curve at half-maximal effect)
Summary of the method: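 Measuring cytotoxicity alongside mitochondrial potential, the screen quantified ATP by luminescence in HepG2 cells after 1 hr compound incubation and a 30 min room-temperature CellTiter-Glo step.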

[6] = qHTS assay for small molecule disruptors of the mitochondrial membrane potential (AID 720635); also: potency is read from the fitted curve at half-maximal effect
Summary of the method: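 HepG2 cells exposed to compound 1 hr at 37C, then Mito-MPS dye 30 min. Ratio read of aggregate (540/590 nm) versus monomer (490/535 nm) fluorescence.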

[7] = qHTS assay to test for compound auto fluorescence at 590 nm (red) in HepG2 cells (AID 720674)
Summary of the method: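 Seeding: 2,000 HepG2 cells/well, MEM/10% FBS, overnight 37 C. Dosing: compound vs DMSO. Incubation: 1 hr, 37 C, 5% CO2. Read: fluorescence 540 ex/590 em, Rose Bengal sodium as red reference.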

[8] = qHTS assay to test for compound auto fluorescence at 590 nm (red) in HEK293 cells (AID 720679)
Summary of the method: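 Plates of HEK293 cells (10% dialyzed FBS) are treated with 23 nL compound or DMSO vehicle after a 4-5 hr attachment period, incubated overnight at 37C, and read for red fluorescence at 540/590nm.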

[9] = qHTS assay to test for compound auto fluorescence at 535 nm (green) in HEK293 cells (AID 720680)
[10] = qHTS assay to test for compound auto fluorescence at 460 nm (blue) in HEK293 cell free culture (AID 720681)
Summary of the method: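 Compounds were added to cell-free DMEM with 10% FBS and fluorescence read directly. The blue channel used 405 nm excitation and 460 nm emission, with triamterene as the reference fluorophore.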

[11] = qHTS assay to test for compound auto fluorescence at 535 nm (green) in HEK293 cell free culture (AID 720682)
Summary of the method: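 Green-label autofluorescence (485 nm excitation, 535 nm emission) measured on compound added to cell-free culture medium (DMEM, 10% FBS). Output is expressed relative to fluorescein.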

[12] = qHTS assay to test for compound auto fluorescence at 590 nm (red) in HEK293 cell free culture (AID 720683)
Summary of the method: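 Cell-free wells of DMEM with 10% FBS received compound, and intrinsic fluorescence was read at excitation/emission 540/590 nm. Values expressed as equivalence to Rose Bengal sodium.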

[13] = qHTS assay to test for compound auto fluorescence at 590 nm (red) in HepG2 cell free culture (AID 720684)
Summary of the method: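 Compound was pinned into wells holding MEM with 10% FBS and no cells, and red fluorescence was read at Ex/Em 540/590 nm. Signal is expressed as auto fluorescence equivalency relative to Rose Bengal sodium.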

[14] = qHTS assay to test for compound auto fluorescence at 460 nm (blue) in HepG2 cell free culture (AID 720685)
Summary of the method: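 Compound (23 nL) or DMSO pinned into cell-free MEM with 10% FBS; blue fluorescence read at 405/460 nm excitation/emission, expressed as auto-fluorescence equivalency to triamterene.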

[15] = qHTS assay to test for compound auto fluorescence at 535 nm (green) in HepG2 cell free culture (AID 720686)
[16] = qHTS assay to test for compound auto fluorescence at 460 nm (blue) in HepG2 cells (AID 720687)
Summary of the method: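 HepG2 cells in MEM with 10% FBS, attached overnight at 37 C, were exposed to compound or DMSO for 1 hr at 37 C, 5% CO2. Blue fluorescence was read at 405/460 nm, with triamterene as reference fluorophore.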

[17] = molecular target: Glucocorticoid receptor (Homo sapiens) (UniProt P04150); test: qHTS assay to identify small molecule agonists of the glucocorticoid receptor (GR) signaling pathway (AID 720691; active = well fitted activation curve with a large enough effect in the signal ratio in the repeat runs, not every such curve was filed as active; the % refers to the signal ratio)
Sequence of Glucocorticoid receptor (Homo sapiens) (P04150 whole entry, looked up): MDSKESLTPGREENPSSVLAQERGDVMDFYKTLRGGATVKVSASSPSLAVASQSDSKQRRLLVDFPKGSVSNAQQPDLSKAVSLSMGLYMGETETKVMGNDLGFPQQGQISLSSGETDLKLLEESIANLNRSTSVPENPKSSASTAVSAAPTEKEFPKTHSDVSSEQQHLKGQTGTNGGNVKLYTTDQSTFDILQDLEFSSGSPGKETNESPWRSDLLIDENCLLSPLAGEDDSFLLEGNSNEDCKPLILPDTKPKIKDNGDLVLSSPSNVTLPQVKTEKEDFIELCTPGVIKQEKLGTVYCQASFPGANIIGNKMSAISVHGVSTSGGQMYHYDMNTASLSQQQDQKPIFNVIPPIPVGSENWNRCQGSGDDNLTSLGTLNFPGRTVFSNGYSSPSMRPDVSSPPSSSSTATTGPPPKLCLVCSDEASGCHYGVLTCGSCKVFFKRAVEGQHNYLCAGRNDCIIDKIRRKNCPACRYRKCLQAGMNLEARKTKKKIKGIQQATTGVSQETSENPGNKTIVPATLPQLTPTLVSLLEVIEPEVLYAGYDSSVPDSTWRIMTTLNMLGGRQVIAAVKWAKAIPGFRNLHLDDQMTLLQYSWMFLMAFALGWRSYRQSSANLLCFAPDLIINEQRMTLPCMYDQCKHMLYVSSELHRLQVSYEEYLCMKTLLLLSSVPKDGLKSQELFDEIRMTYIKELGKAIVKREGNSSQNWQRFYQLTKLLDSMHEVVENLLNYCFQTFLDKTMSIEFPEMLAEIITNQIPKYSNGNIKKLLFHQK
Summary of the method: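 Reporter read-out: fluorescence intensity following 2 h room-temperature LiveBLAzer B/G FRET substrate loading. Prior step: GR-bla HeLa cells held 4 h, then treated 18 h at 37 C.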

[18] = molecular target: Glucocorticoid receptor (Homo sapiens) (UniProt P04150); test: qHTS assay to identify small molecule antagonists of the glucocorticoid receptor (GR) signaling pathway (AID 720692; active = well fitted inhibition curve with a large enough effect in the signal ratio in the repeat runs, not every such curve was filed as active; the % refers to the signal ratio; also: potency is read from the fitted curve at half-maximal effect)
Summary of the method: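 Dexamethasone (5 nM final) stimulated a stably integrated GRE-beta-lactamase reporter in HeLa cells during 18 h co-incubation with compounds; signal was quantified as fluorescence intensity of B/G FRET substrate after 2 h.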

[19] = qHTS assay to test for compound auto fluorescence at 535 nm (green) in HepG2 cells (AID 720675)
[20] = qHTS assay to test for compound auto fluorescence at 460 nm (blue) in HEK293 cells (AID 720678)
Summary of the method: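 After cell attachment (4-5 hr, 37C), compounds were pinned onto HEK293 monolayers in 10% dialyzed FBS medium. The blue channel (405/460 nm) was read following overnight culture. Equivalency was calculated against triamterene.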

SMILES	Potency [1]	Potency [2]	Potency [3]	Potency [4]	Potency [5]	Potency [6]	outcome [7]	outcome [8]	outcome [9]	Potency [10]	outcome [11]	outcome [12]	outcome [13]	Potency [14]	outcome [15]	Potency [16]	outcome [17]	Potency [18]	outcome [19]	Potency [20]
O=NN(c1ccccc1)c1ccccc1	inactive	inactive	inactive	inactive	inactive	inactive	inactive	inactive	inactive	inactive	inactive	inactive	inactive	inactive	inactive	inactive	inactive	inactive	–	–
CC1(C)C(C(=O)OC(C#N)c2cccc(Oc3ccccc3)c2)C1(C)C (stereo unspecified)	inactive	inactive	inactive	inactive	54.4 µM (active)	30.9 µM (active)	inactive	inactive	inactive	inactive	inactive	inactive	inactive	inactive	inactive	inactive	–	–	inactive	inactive
CC(C)(C#N)N=NC(C)(C)C#N	inactive	inactive	inactive	inactive	inactive	inactive	inactive	inactive	inactive	inactive	inactive	inactive	inactive	inactive	inactive	inactive	inactive	inactive	inactive	inactive
CCOP(=O)(OCC)OCC	inactive	inactive	inactive	inactive	inactive	inactive	–	inactive	inactive	inactive	inactive	inactive	inactive	inactive	inactive	inactive	inactive	inactive	inactive	inactive
C[C@]12CC[C@H]3[C@@H](CCC4=CC(=O)CC[C@@H]43)[C@@H]1CC[C@@H]2O	inactive	inactive	inactive	inactive	inactive	inactive	inactive	inactive	inactive	inactive	inactive	inactive	inactive	inactive	inactive	inactive	–	3.01 µM (active) and 4.25 µM (active) and 6.85 µM (active)	–	–
CC(C)(O)C#N	inactive	inactive	inactive	inactive	inactive	inactive	inactive	inactive	inactive	inactive	inactive	inactive	inactive	inactive	inactive	inactive	–	–	inactive	inactive
O=C1CCCO1	inactive	inactive	inactive	inactive	inactive	inactive	inactive	inactive	inactive	inactive	inactive	inactive	inactive	inactive	inactive	inactive	inactive	inactive	–	–
CCN(CC)C(=O)C(C)Oc1cccc2ccccc12 (stereo unspecified)	inactive	inactive	inactive	inactive	inactive	inactive	inactive	inactive	inactive	inactive	inactive	inactive	inactive	inactive	inactive	inactive	–	–	–	inactive
Cc1ccc([N+](=O)[O-])cc1	inactive	inactive	inactive	inactive	inactive	inactive	–	inactive	inactive	inactive	inactive	inactive	inactive	inactive	inactive	inactive	inactive	inactive	inactive	inactive
CCC/C=N/O	inactive	inactive	inactive	inactive	inactive	inactive	inactive	inactive	inactive	inactive	inactive	inactive	inactive	inactive	inactive	inactive	inactive	inactive	inactive	inactive
ClCC(Cl)CCl	inactive	inactive	inactive	inactive	inactive	inactive	inactive	inactive	inactive	inactive	inactive	inactive	inactive	inactive	inactive	inactive	inactive	inactive	–	inactive
OC(c1ccc(Cl)cc1)(c1cncnc1)c1ccccc1Cl (stereo unspecified)	inactive	inactive	inactive	inactive	–	49.4 µM (active) and 30.6 µM (active)	inactive	inactive	inactive	inactive	inactive	inactive	inactive	inactive	inactive	inactive	inactive	49 µM (active)	inactive	–
CS(=O)(=O)NC(=O)c1cc(Oc2ccc(C(F)(F)F)cc2Cl)ccc1[N+](=O)[O-]	inactive	inactive	inactive	inactive	–	–	inactive	inactive	inactive	inactive	inactive	inactive	inactive	inactive	inactive	inactive	–	–	inactive	–
O=C(O)c1nn(Cc2ccc(Cl)cc2Cl)c2ccccc12	inactive	inactive	inactive	inactive	inactive	inactive	–	inactive	inactive	inactive	inactive	inactive	inactive	inactive	inactive	inactive	inactive	inactive and 43.4 µM (active)	–	inactive
C[N+](C)(C)CC(=O)[O-]	–	inactive	inactive	inactive	inactive	inactive	inactive	inactive	inactive	inactive	inactive	inactive	inactive	inactive	inactive	inactive	–	–	inactive	inactive
CCCCOCCOC(C)=O	inactive	inactive	inactive	inactive	inactive	53 µM (active)	–	inactive	inactive	inactive	inactive	inactive	inactive	inactive	inactive	inactive	inactive	inactive	inactive	–
CCNc1nc(Cl)nc(NC(C)(C)C#N)n1	inactive	inactive	inactive	inactive	inactive	inactive	–	inactive	inactive	inactive	inactive	inactive	inactive	inactive	inactive	inactive	inactive	inactive	inactive	–
Nc1ccc([N+](=O)[O-])cc1N	–	inactive	inactive	54.4 µM (active)	inactive	30.6 µM (active)	inactive	inactive	inactive	inactive	inactive	inactive	inactive	inactive	inactive	inactive	–	–	inactive	–
CCC1(c2ccc(N)cc2)CCC(=O)NC1=O (stereo unspecified)	–	inactive	inactive	inactive	inactive	inactive	inactive	inactive	inactive	inactive	inactive	inactive	inactive	inactive	inactive	inactive	inactive	inactive	inactive	inactive
CC(C)Nc1nc(Cl)nc(NC(C)C)n1	inactive	inactive	inactive	inactive	inactive	inactive	–	inactive	inactive	inactive	inactive	inactive	inactive	inactive	inactive	inactive	–	–	–	–
C=C(C)C#N	inactive	inactive	inactive	inactive	–	–	inactive	inactive	inactive	inactive	inactive	inactive	inactive	inactive	inactive	inactive	–	–	–	–
NN=C(N)N	–	inactive	inactive	inactive	inactive	inactive	inactive	inactive	inactive	inactive	inactive	inactive	inactive	inactive	inactive	inactive	–	–	inactive	–
NC(=O)CN1CCCC1=O	inactive	inactive	inactive	inactive	inactive	inactive	–	inactive	inactive	inactive	inactive	inactive	inactive	inactive	inactive	inactive	inactive	inactive	–	inactive
CC(C)Nc1ccc(Nc2ccccc2)cc1	26.6 µM (active) and 68.3 µM (active) and 30.6 µM (active)	inactive	23.7 µM (active) and inactive	inactive	–	21.1 µM (active) and 60.9 µM (active) and 61.1 µM (active)	inactive	inactive	inactive	inactive	inactive	inactive	inactive	inactive	inactive	inactive	inactive	–	–	inactive
CCCCOCC1CO1 (stereo unspecified)	inactive	inactive	inactive	inactive	inactive	inactive	–	inactive	inactive	inactive	inactive	inactive	inactive	inactive	inactive	inactive	inactive	inactive	inactive	inactive
S=c1[nH]c2ccccc2[nH]1	inactive	–	inactive	inactive	inactive	inactive	inactive	inactive	inactive	inactive	inactive	inactive	inactive	inactive	inactive	inactive	inactive	inactive	inactive	inactive
CCCCOC(=O)COC(=O)c1ccccc1C(=O)OCCCC	inactive	inactive	inactive	inactive	inactive	inactive	–	inactive	inactive	inactive	inactive	inactive	inactive	inactive	inactive	inactive	inactive	inactive	inactive	–
CCCCSP(=O)(SCCCC)SCCCC	inactive	inactive	inactive	inactive	–	–	–	inactive	inactive	inactive	inactive	inactive	inactive	inactive	inactive	inactive	inactive	inactive	–	inactive
CC1=C(C(=O)Nc2ccccc2)SCCO1	inactive	–	inactive	inactive	inactive	–	–	inactive	inactive	inactive	inactive	inactive	inactive	inactive	inactive	inactive	inactive	inactive	inactive	inactive
CCOP(=S)(OCC)SCSC(C)(C)C	inactive	inactive	inactive	inactive	inactive	–	–	inactive	inactive	inactive	inactive	inactive	inactive	inactive	inactive	inactive	–	–	inactive	–
